RECQ1 inh-1: inhibitors of human RECQ1 DNA helicase; RECQ1 DNA unwinding, red fluorescence kinetic read; Potency, µM (highest dose often 57.3 µM), for the others: at the top dose activity, negative = inhibition, usual class: inhibitors; actives 0.54% (n = 240,000); AID 2549;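 note: plate controls were vehicle for no effect and no enzyme for full effect; nearly all actives have a fitted effect of over 30% in size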
Target sequence (P46063 whole entry, looked up): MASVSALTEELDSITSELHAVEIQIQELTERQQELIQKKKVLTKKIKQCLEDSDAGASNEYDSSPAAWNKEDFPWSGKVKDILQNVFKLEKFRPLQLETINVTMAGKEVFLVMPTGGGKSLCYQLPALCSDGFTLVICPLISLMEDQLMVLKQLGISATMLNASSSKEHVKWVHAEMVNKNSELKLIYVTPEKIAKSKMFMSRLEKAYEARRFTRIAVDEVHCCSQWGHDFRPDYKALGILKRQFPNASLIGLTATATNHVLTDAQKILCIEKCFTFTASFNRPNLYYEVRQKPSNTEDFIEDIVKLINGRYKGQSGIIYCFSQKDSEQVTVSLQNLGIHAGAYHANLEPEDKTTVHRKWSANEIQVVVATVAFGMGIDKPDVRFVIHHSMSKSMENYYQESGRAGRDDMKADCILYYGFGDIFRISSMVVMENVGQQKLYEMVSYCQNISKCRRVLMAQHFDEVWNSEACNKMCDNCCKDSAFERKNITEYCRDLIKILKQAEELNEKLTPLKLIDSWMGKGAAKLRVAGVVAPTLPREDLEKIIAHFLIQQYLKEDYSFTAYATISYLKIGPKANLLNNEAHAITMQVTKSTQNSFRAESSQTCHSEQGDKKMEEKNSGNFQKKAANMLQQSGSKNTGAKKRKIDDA
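RECQ1T1 50 nM; forked duplex (20 bp + 30-nt ss tails) 200 nM, ATP 2 mM final; pH 8.0, 2 mM MgCl2, 2.5 ug/ml poly(dI-dC); 15 min compound preincubation; discontinuous kinetic read over 2 h at RT.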
APEX1 inh: blocks human APE1 abasic DNA cleavage; P27695; recombinant APE1, TAMRA/BHQ-2 abasic DNA cleavage fluorescence; Potency, µM (doses to about 65.8 µM), without a hit: at the top dose activity change, negative = inhibition, actives largely listed as inhibitors; actives 0.35% (n = 350,000); AID 2517;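 note: plate controls were vehicle for no effect and reference inhibitor for full effect; nearly all actives have a fitted effect of over 55% in size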
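Enzyme (0.75 nM final) and test compound are incubated 15 min at room temperature before adding 50 nM quenched THF abasic-site duplex. Cleavage dequenches TAMRA, followed at 525/598 nm over three reads one minute apart.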
BLM helicase inh: blocks DNA unwinding by human BLM helicase | AID 2528 | Potency, µM (highest dose often 56.1 µM), for the others: at the highest dose activity change, negative = inhibition, most hits filed as inhibitors | recombinant BLM DNA unwinding, fluorescence dequenching | actives 0.2% (n = 350,000);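 note: plate controls were vehicle for no effect and no enzyme for full effect; nearly all actives have a fitted effect of over 35% in size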
L3MBTL1 inh-1: blocks human L3MBTL1; Q9Y468; AID 485360; AlphaScreen L3MBTL1–H3K9me1 peptide binding; actives 0.66% (n = 230,000); Potency, µM (series often up to 57.1 µM), inactives show top-dose activity, negative = inhibition, most hits filed as inhibitors; note: % is set by controls: 0 for no effect and ±100 for the full control effect; nearly all actives have a fitted effect of over 60% in size
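Read-out is AlphaScreen signal from streptavidin donor and nickel chelate acceptor beads (10 ug/mL final each) bridging L3MBTL1 (50 nM) and biotinylated K9-monomethylated H3(1-15) peptide (75 nM), after 30 min compound exposure at room temperature.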
RECQ1 conf: confirmation of human RECQ1 helicase inhibitors | AID 2708 | RECQ1 helicase DNA unwinding, fluorescence | Potency, µM (series often up to 229 µM), inactives show top-dose activity change, negative = inhibition, actives largely listed as inhibitors | shares compounds with RECQ1 inh-1 | actives 28% (n = 610); note: % is set by controls: 0 for no effect and ±100 for the full control effect; nearly all actives have a fitted effect of over 45% in size
ADP FP counter: ADP displacement flagged in RECQ1 inhibitor counter-screen; AID 2711; shares compounds with RECQ1 inh-1; Potency, µM (highest dose often 228 µM), for inactives: at the highest dose activity change, negative = inhibition, usual class: inhibitors; ADP fluorescence polarization displacement counterscreen; actives 27% (n = 530); note: % is set by controls: 0 for no effect and ±100 for the full control effect; nearly all actives have a fitted effect of over 45% in size
RECQ1 inh-2: confirmation of human RECQ1 helicase inhibitors; Potency, µM (highest dose often 119 µM), without a hit: top-dose activity, negative = inhibition, hits mostly inhibitors; shares compounds with RECQ1 inh-1; actives 15% (n = 1,100); recombinant RECQ1 DNA unwinding, red fluorescence; note: % is set by controls: 0 for no effect and ±100 for the full control effect; nearly all actives have a fitted effect of over 50% in size
L3MBTL1 inh-2: L3MBTL1 binding inhibition validated | shares compounds with L3MBTL1 inh-1 | L3MBTL1 methyl-lysine binding inhibition, biochemical qHTS | Potency, µM, actives largely listed as inhibitors | actives 91% (n = 500) | AID 540279; note: nearly all actives have a fitted effect of over 70% in size
AlphaScreen ctr2: interferes with AlphaScreen signal in L3MBTL1 counterscreen; Potency, µM (series often up to 57.1 µM), for inactives: at the highest dose activity change, negative = inhibition, hits mostly inhibitors; AlphaScreen counterscreen, signal inhibition; AID 602224; shares compounds with L3MBTL1 inh-1; 500 tested, under 10 active; note: 0% is about no effect
* = called active by the depositor; i = inactive; ? = inconclusive; nt = no result given; [ ] = dose if it differs, or a comment. Compounds with a hit are over-represented: about 0.78% of the library has one in this group of screens. Calls come from the whole dose curve; as a rule, active = well fitted curve in the direction sought with a large enough effect; inconclusive = small, poorly fitted or top-dose-only effect, or another doubt; inactive = no such curve, though single readings can be large; an effect the other way counts as inactive or inconclusive. Potency is the fitted concentration of half-maximal effect.

SMILES	RECQ1 inh-1	APEX1 inh	BLM helicase inh	L3MBTL1 inh-1	RECQ1 inh-2	L3MBTL1 inh-2	AlphaScreen ctr2	others
Cn1ccc2cc(-c3ccc4ncnc(NCc5cccc(F)c5)c4c3)ccc21	nt	16%	nt	-7%	nt	nt	nt
O=C(c1ccncc1)N1CCN(C2CCC(c3ccccc3)CC2)CC1 (configuration not stated)	?	16%	2%	nt	-12%	nt	nt
Cc1ccc(C(CCN(Cc2ccccc2)C(=O)c2ccco2)c2ccco2)cc1 (configuration not stated)	20µM*	-12%	?	25µM*	?	21*	-3%	RECQ1 conf=50µM*;ADP FP counter=24%[91.9 µM]
O=C(O)CCCCCn1c(SCC(=O)c2ccc(O)c(O)c2)nc2ccsc2c1=O	-20%	?	2%	32µM*	nt	3*	-1%
COCc1ccc(O)c2ncccc12	-1%	0%	-1%	nt	nt	nt	nt
COc1cccc2c1-c1c(O)cccc1C2=O	nt	3%	-7%	17%	nt	nt	nt
CCCCC/C(C=O)=C/c1ccccc1	nt	nt	4%	nt	nt	nt	nt
CCC(C(=O)O)C1OC(C(C)C(O)C(C)C(=O)C(CC)C2OC3(C=CC(O)C4(CCC(C)(C5CCC(O)(CC)C(C)O5)O4)O3)C(C)CC2C)C(C)CC1C (configuration not stated)	nt	nt	-3%	nt	nt	nt	nt
COCCCn1c(=O)/c(=C\c2ccccc2OC(F)F)s/c1=C(/C#N)C(=O)NC(C)C	?	1%	-7%	-1%	-13%	nt	nt
O=C(CSc1ncnc2scc(-c3ccccc3)c12)N1CCN(Cc2ccc3c(c2)OCO3)CC1	13µM*	0%	-17%	?	-24%	nt	nt	RECQ1 conf=?
Cc1ccc(C)n1-c1ccc(N2CCOCC2)nc1	?	-4%	-12%	-11%	-8%	nt	nt
Cc1ccc(-n2c(SCC(=O)Nc3cccc(Cl)c3)nc3n[nH]c(C)c3c2=N)cc1	nt	nt	-1%	nt	nt	nt	nt
COc1cc(/C=N/N2C(=O)CSC2=S)ccc1O	?	4%	-1%	nt	?	nt	nt
CC(=O)Nc1ccc(SCC(=O)c2ccc(Br)s2)cc1	nt	29%	-13%	nt	nt	nt	nt
Cc1ccc(S(=O)(=O)N2CCC(C(=O)NCCN3CCCCCC3)CC2)cc1	?	-2%	3%	1%	-14%	nt	nt
O=C(NCCN1CCCCC1)c1ccc(Cn2c(SCc3ccccc3)nc3cccnc32)cc1	nt	nt	4%	nt	nt	nt	nt
CC(C)CCC(CCN1CCCC1)c1ccc2c(c1)OCO2 (configuration not stated)	8%	-14%	-2%	28µM*	nt	21*	7%
CC(C)CCNC(=O)c1cc(-c2ccco2)nc2ccccc12	i	-3%	0%	nt	nt	nt	nt
COc1ccc(Sc2ccc(/C=C3\C(=O)NN(c4ccccc4)C3=O)o2)cc1	10µM*	-7%	-21%	28µM*	nt	21*	?	RECQ1 conf=-14%[114 µM]
Cc1ccc(S(=O)(=O)CC(=O)c2ccccc2)cc1	?	11%	-3%	1%	nt	nt	nt
COc1ccc(-n2c(C)cc(/C=C/c3nc(O)c([N+](=O)[O-])c(=O)[nH]3)c2C)cc1	?	?	-25%	?	?	nt	nt
Cc1c(C(=O)O)cccc1-n1c(C)cc(C=O)c1C	-3%	?	1%	?	nt	nt	nt
CC(=O)c1ccc(NC(=O)CC2Nc3cccc4cccc(c34)NC2=O)cc1 (configuration not stated)	i	-4%	?	3.5µM*	nt	27*	?
O=C(/C=C/c1ccco1)N(c1ccccn1)c1ccccn1	?	?	?	4µM*	45µM*	2.7*	-2%
Cc1ccc(NC(=O)CSc2nnc(-c3cccc([S+](=O)([O-])N4CCCC4)c3)n2-c2ccccc2)cc1	nt	49%	nt	nt	nt	nt	nt
SMILES	RECQ1 inh-1	APEX1 inh	BLM helicase inh	L3MBTL1 inh-1	RECQ1 inh-2	L3MBTL1 inh-2	AlphaScreen ctr2	others
O=C(CC1Sc2ccccc2NC1=O)Nc1cccc(C(=O)O)c1 (configuration not stated)	0%	?	-6%	11µM*	nt	0.95*	11%
Nc1ccc2nc(-c3ccccn3)[nH]c2c1	-12%	?	-11%	28µM*	nt	7.5*	?
CCOC(=O)C(Oc1ccc2c(-c3ccccc3)cc(=O)oc2c1)c1ccccc1 (configuration not stated)	?	-1%	-6%	9%	-17%	nt	nt
COCCOC(=O)c1[nH]c2c(c1C)C(=O)CC(c1ccccc1)C2 (configuration not stated)	4%	4%	1%	-8%	nt	nt	nt
COc1cccc(N2CCN(C(=O)c3cccc(NC(=O)c4nsc5ccccc45)c3)CC2)c1	nt	nt	-6%	nt	nt	nt	nt
Cc1ccc(Nc2nnc(SCC(=O)NC(Cc3c[nH]c4ccccc34)C(=O)O)s2)cc1 (configuration not stated)	i	-4%	-2%	-6%	nt	nt	nt	RECQ1 conf=-3%;ADP FP counter=13%
CCOC(=O)C1Nc2ccc(Br)cc2C2C=CCC12 (configuration not stated)	nt	14%	-8%	-28%	nt	nt	nt
Cc1ccc(NC(=O)CCc2nc3cccnc3n2-c2ccccc2)cc1Cl	nt	nt	-3%	nt	nt	nt	nt
COC(=O)C1=CC(C(=O)c2cccs2)=NN(c2ccc(OC)cc2)C1C(=O)OC (configuration not stated)	?	-5%	-12%	?	79µM*	nt	nt
CCCCCCCCCCCCC/C=C/[C@@H](O)[C@H](CO)NC(=O)CCCCC	i	?	-13%	nt	nt	nt	nt
CN(C)C(CNC(=O)c1cc(-c2ccco2)nc2ccccc12)c1ccccc1 (configuration not stated)	nt	-3%	nt	7.9µM*	nt	2.7*	-6%
O=c1nc(/C=C/c2ccc(O)c(O)c2)oc2ccccc12	1%	?	21%	28µM*	nt	1.9*	-2%
COC(=O)c1ccccc1NC(=O)CCS(=O)(=O)c1ccc(Br)cc1	32µM*	?	2%	8.9µM*	?	2.7*	4%
CC/C(=C/c1sc2ccc(C)cc2[n+]1CCCS(=O)(=O)[O-])SC	?	-10%	-3%	nt	-4%	nt	nt

Screens deposited in PubChem by National Center for Advancing Translational Sciences (NCATS).
